Compound activity (PubChem BioAssay)
Hits are enriched below; roughly 3.4% of the tested compounds scored in any of these assays.
GPR151 activ = activators of human GPR151; Q8TDV0; PathHunter beta-arrestin GPR151 cells, luminescence; activation, % at 11.2 µM; 650,000 tested, 1% active; AID 1508602; in the data active = activation above about 4.9%
FBW7 act = activators of human E3 ligase FBW7. AID 1259310. AlphaScreen FBW7–phospho-cyclin E peptide binding, activator screen. 650,000 tested, 0.13% active. Q969H0. normalized activity (activation), % at 26.1 µM; in the data active = normalized activity above about 1.9%;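 also: purified mutant Fbw7 with reduced substrate affinity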
TEAD-YAP inh = TEAD-YAP interaction inhibition; HEK-TIYL cells, TEAD-Gal4/YAP UAS-luciferase luminescence; 640,000 tested, 1.4% active; AID 1259422; inhibition, % at 9.12 µM; in the data active = inhibition above about 32%
MITF inh = human MITF inhibition, primary screen; O75030; AlphaScreen MITF homodimerization, bead proximity signal; inhibition, % at 2.6 µM; 650,000 tested, 0.91% active; AID 1259374; in the data active = inhibition above about 50%
Target sequence (O75030 whole entry, looked up): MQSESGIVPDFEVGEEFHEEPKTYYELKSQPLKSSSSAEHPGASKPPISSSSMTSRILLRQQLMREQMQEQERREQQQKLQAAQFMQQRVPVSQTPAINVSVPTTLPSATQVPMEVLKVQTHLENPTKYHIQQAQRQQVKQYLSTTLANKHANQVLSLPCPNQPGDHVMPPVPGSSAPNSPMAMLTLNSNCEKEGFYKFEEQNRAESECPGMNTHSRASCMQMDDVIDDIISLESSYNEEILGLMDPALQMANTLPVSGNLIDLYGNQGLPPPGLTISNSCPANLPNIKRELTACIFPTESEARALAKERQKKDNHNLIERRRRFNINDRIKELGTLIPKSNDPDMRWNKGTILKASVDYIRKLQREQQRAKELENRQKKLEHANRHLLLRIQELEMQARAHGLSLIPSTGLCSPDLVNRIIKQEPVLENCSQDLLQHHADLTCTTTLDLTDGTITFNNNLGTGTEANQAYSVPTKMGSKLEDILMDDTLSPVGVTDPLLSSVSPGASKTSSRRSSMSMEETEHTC
GPR151 confirm = confirmation of human GPR151 activators; AID 1508609; shares compounds with GPR151 activ; activation, % at 11.2 µM; GPR151 PathHunter beta-arrestin cells, luminescence, 90 min; % of EA-reagent control over plate median; 6,700 tested, under 10 active;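 active = mean percent activation across replicates above the confirmation screen cutoff of 4.91%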
GPR119 counter = GPR119 activation, counter-screen for GPR151 activators. GPR119 PathHunter beta-arrestin cells, luminescence, 90 min; 0 = compound-well median, 100 = enzyme-acceptor control. activation, % at 11.2 µM. 6,700 tested, 0.3% active. shares compounds with GPR151 activ;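 active = mean percent activation in the counterscreen above 29.09%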;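 also: counterscreen on off-target GPR119 to flag nonselective hits from the GPR151 activator screen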
Numbers stand for hits; i = inactive; nt = no result given; ! = not active in a repeat.

SMILES | GPR151 activ | FBW7 act | TEAD-YAP inh | MITF inh | GPR151 confirm | GPR119 counter
O=C(CCCC(=O)OCC(=O)c1ccc(Cl)c([N+](=O)[O-])c1)Nc1ccccc1Cl | 5.1 | i | i | i | i | i
Cc1nc(N(C)c2ccc(C(C)C)cc2)c2c(C)c(C(=O)Nc3ccc(Oc4ccccc4)cc3)sc2n1 | 7.8 | i | i | i | i | i
CCOc1ccc2c(c1)CC(C(=O)Nc1ccc(-c3cn[nH]c3)cc1OCCN(C)C)NC2 (centres undefined) | i | i | i | i | nt | nt
COc1ccc(C(=O)N(C)c2ccccc2)cc1S(=O)(=O)N1CCCC1 | 5.2 | i | i | i | i | i
O=C(Cn1cnc2ccccc2c1=O)Nc1ccc(Cl)cc1 | i | i | i | i | nt | nt
Cc1cc(/C=c2/sc3nc4ccccc4n3c2=O)c(C)n1-c1ccc(Cl)c(Cl)c1 | i | i | i | i | nt | nt
COc1ccc(Cl)cc1NC(=O)CSc1nc(=O)n2ccccc2n1 | 5.7 | i | i | i | i | i
CN1C(=O)CCC12CCN(Cc1c[nH]c3ccccc13)CC2 | 8.1 | i | i | i | i | i
CCNc1ncc(C)c(NCCc2ccc(O)cc2)n1 | i | i | i | i | nt | nt
Cc1cc(C2=NNC(=NCc3ccccc3)SC2)c(C)n1C | i | i | i | i | nt | nt
COc1ccc(-c2cc(C(=O)Nc3ccccc3C(N)=O)c3ccccc3n2)cc1OC | i | i | i | i | nt | nt
CCN(CC)CCOC(=O)c1ccc(NC(=O)CNC(=O)C2CCCCC2)cc1 | 5.9 | i | i | i | i | i
Cc1ccc(NC(=O)c2cc(F)c(F)cc2Cl)cc1S(=O)(=O)N1CCOCC1 | 5.2 | i | i | i | i | i
O=CNCc1nc2ccccc2n1Cc1ccccc1 | i | i | i | i | nt | nt
CC(C)(C)Nc1nc(-c2cccc(Br)c2)cs1 | 7.5 | i | i | i | i | i
O=C(CCc1nnc(CCc2c[nH]c3ccccc23)o1)N1CCCCCCC1 | 6.6 | i | i | i | i | i
COC(=O)C(C)NC(=O)C(Cc1ccccc1)NC(C)=O (centres undefined) | i | i | i | i | nt | nt
CCCCNC(=O)NS(=O)(=O)c1ccc(C)cc1 | 6.1! | i | i | i | i | i
CC(C)C(=O)Nc1nc2ccc(F)cc2s1 | i | i | i | i | nt | nt
Cc1ccc2[nH]c3c(c2c1)CCCC3NC(N)=O (centres undefined) | i | i | i | i | nt | nt
CC(C)c1ccc(/C=C2\CC/C(=C\C=N\N(C)C)C2=O)cc1 | i | i | i | i | nt | nt
O=C(N/N=C/c1ccccc1O)/C(=C\c1cccs1)NC(=O)c1ccccc1 | i | i | i | i | nt | nt
CC1(C)CC(=O)C2=C(C1)Nc1cc(C(=O)c3ccccc3)ccc1N1C(=O)c3ccccc3C21 (centres undefined) | 5.1 | i | i | i | i | i
Cc1c(Cl)cccc1NC(=O)NCCCN(C)C | i | i | i | i | nt | nt
CCn1c(=O)c2c(cnn2C)c2cc([N+](=O)[O-])ccc21 | i | i | i | i | nt | nt
SMILES | GPR151 activ | FBW7 act | TEAD-YAP inh | MITF inh | GPR151 confirm | GPR119 counter
CC(=O)O[C@H]1CC[C@@]2(C)C(C[C@@H](OC(C)=O)[C@@]3(C)C4=CC(=O)O[C@@H](c5ccoc5)[C@]4(C)CCC23)C1(C)C (some centres undefined) | 6.5! | i | i | i | i | i
CCOC(=O)COc1ccc2ccccc2c1/C=N/n1c(C)nc2ccccc2c1=O | 5.0 | i | i | i | i | i
COc1ccc(/C(=N/O)C(C)(C)NO)cc1 | 5.1 | i | i | i | i | i
COc1ccc(-c2cc(NCc3nc4ccccc4[nH]3)nc(N)n2)cn1 | i | i | i | i | nt | nt
Cn1cnnc1SCCNC(=O)c1ccc(OCC(=O)C2CC2)cc1 | 6.9 | i | i | i | i | i
C=CCC(CC=C)(C(=O)O)c1ccccc1 | 5.8 | i | i | i | i | i
O=C(C1CCC1)N1CCc2cc(S(=O)(=O)N3CCCc4ccccc43)ccc21 | 6.5 | i | i | i | i | i
CCC(C)NC(=O)CN1C(=O)COc2ccccc21 (centres undefined) | i | i | i | i | nt | nt
COc1ccccc1-c1coc2cc(OC(=O)C(C)(C)C)ccc2c1=O | 6.9 | i | i | i | i | i
Cc1nc(C)n(-c2ccc(Nc3cc(-c4cnn(C)c4)ccn3)cc2)n1 | i | i | i | i | nt | nt
CCOC(=O)C[n+]1c(C)sc2ccc(OC)cc21 | 6.1 | i | i | i | i | i
N#Cc1c(NC(=O)C(C(F)(F)F)C(F)(F)F)sc2c1CCC2 | i | i | i | i | nt | nt
CC(Nc1cc(N2CCCC2)ccc1[N+](=O)[O-])c1ccc(Br)cc1 (centres undefined) | i | i | i | i | nt | nt
COc1ccc2sc(N(Cc3cccnc3)C(=O)c3ccccc3[N+](=O)[O-])nc2c1 | 8.6 | i | i | i | i | i
Cc1cc(OCC(=O)Nc2ccc(F)cc2)ccc1[N+](=O)[O-] | i | i | i | i | nt | nt
COc1ccc(S(=O)(=O)NCCOC23CC4CC(CC(C4)C2)C3)cc1C | 5.3 | i | i | i | i | i
NC(CCCCNC(=O)c1ccccc1)C(=O)O (centres undefined) | 5.0 | i | i | i | i | i
CCOc1cc(C2C(C(=O)OC)=CN(CCOC)C=C2C(=O)OC)cc([N+](=O)[O-])c1O | 6.0 | i | i | i | i | i
CCn1ccnc1CN(C)Cc1ccc(OCC(O)CN2CCCCC2)cc1 (centres undefined) | i | i | i | i | nt | nt
COc1ccc(OC)c(NC(=O)CC(C)S(=O)(=O)c2cc3c(cc2C)NC(=O)CO3)c1 (centres undefined) | 5.1 | i | i | i | i | i
Fc1ccccc1/C=N\Nc1nc2ccccc2o1 | 11.0 | i | i | i | i | i
Cc1cccc(C(=O)O/N=C(\N)c2ccc([N+](=O)[O-])cc2)c1 | 5.6 | i | i | i | i | i
Cc1ccc(NC(=O)COc2ccc(C(C)C)cc2)cc1 | 6.4 | i | i | i | i | i
N#Cc1cccc(Nc2ccc3c(cnn3-c3cc(C(=O)NCCN4CCOCC4)ccn3)c2)c1 | i | i | i | i | nt | nt
CCc1ccccc1NC(=O)COc1ccc(C#N)cc1 | 7.5 | i | i | i | i | i
SMILES | GPR151 activ | FBW7 act | TEAD-YAP inh | MITF inh | GPR151 confirm | GPR119 counter
c1ccc(-c2nnc3ccc(SCc4cccnc4)nn23)cc1 | i | i | i | i | nt | nt
CCOc1ccc(NC(=O)[C@@H](NC(=O)c2ccc(C)cc2)C(C)C)cc1 | i | i | i | i | nt | nt
O=C(CCS(=O)(=O)c1cc2c(cc1Cl)NC(=O)CO2)Nc1ccc(F)cc1F | 5.5 | i | i | i | i | i
CCCCOc1ccc(C(=O)N/C(=C/c2ccc([N+](=O)[O-])cc2)C(N)=O)cc1 | i | i | i | i | nt | nt
Clc1nn2cnnc2c2ccccc12 | 6.9 | i | i | i | i | i
O=C(CC1S/C(=N/N=C2\CSC(=O)N2)NC1=O)Nc1ccc(Cl)cc1 (centres undefined) | i | i | i | i | nt | nt
COc1ccc(S(=O)(=O)Nc2ccccc2SC)cc1C | i | i | i | i | nt | nt
Nc1ccc2oc(-c3cc(Cl)ccc3Cl)nc2c1 | i | i | i | i | nt | nt
